A selection: hits, their analogues and other compounds. The true share with any hit is near 15%.
HCMV inh = qHTS Assay for inhibitors of the human cytomegalovirus (HCMV). actives 4.5% (n = 410,000). activity change, negative = inhibition, % at 57.5 µM. AID 1259415, 2018. HFF cells, HCMV-luciferase reporter, 72 h; active compounds read low; in the data active = activity change below about -60%; inconclusive = no clear call, values can overlap the other calls; inactive = above about -39%; note: % is set by controls: 0 for no effect and ±100 for the full control effect
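After 16 h attachment at 37C, HFF cells received test compound and HCMV-luciferase (1 PFU/cell); reporter luminescence read 72 h later, data normalized against buffer-only and known inhibitor Salinomycin.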
SARS PLP yeast = qHTS of Yeast-based Assay for SARS-CoV PLP; Potency, µM (titrated, usually from 32.9 µM), inactives show at the top dose activity, positive = growth rescue, most hits filed as activators; actives 0.19% (n = 330,000); S. cerevisiae expressing SARS-CoV PLpro, growth rescue; calls by dose curve; note: potency is the fitted concentration of half-maximal effect; 0% is about no effect; nearly all actives have a fitted effect of over 55% in size
Pf growth 48h = Primary qHTS for delayed death inhibitors of the malarial parasite plastid, 48 hour incubation. actives 5.9% (n = 310,000). P. falciparum luciferase growth in erythrocytes, 48 h. Potency, µM (titrated, usually from 28.7 µM), without a hit: at the highest dose activity change, negative = inhibition, most hits filed as inhibitors; note: potency is the fitted concentration of half-maximal effect; % is set by controls: 0 for no effect and ±100 for the full control effect
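Cell-based growth assay: transgenic P. falciparum expressing firefly luciferase, cultured in red cells within RPMI 1640 containing 0.5% w/v Albumax, 24 mM bicarbonate and gentamycin. A drop in luciferase activity indicates inhibition.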
HCV inhibitor = qHTS Assay for Inhibitors of Hepatitis C Virus (HCV). actives 3.4% (n = 340,000). Potency, µM (doses to about 41.8 µM), without a hit: at the highest dose activity change, negative = inhibition, most hits filed as inhibitors. Huh7.5.1 HCVcc-Cre infection, luciferase reporter, 44 h. AID 651820, 2012; note: potency is the fitted concentration of half-maximal effect; % is set by controls: 0 for no effect and ±100 for the full control effect
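Luciferase read-out (15 sec integration) after a 15 min room-temperature substrate step quantifies HCVcc-Cre infection. Cells, 1,000 per well, had compound added 4 h post-plating, then virus at ~0.5 moi, and were cultured 44 h.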
Sm TGR block = qHTS Assay for the Inhibitors of Schistosoma Mansoni Peroxiredoxins; purified TGR, DTNB reduction, TNB absorbance 405 nm; Potency, µM (doses to about 114 µM), without a hit: at the highest dose activity change, negative = inhibition, actives largely listed as inhibitors; actives 3% (n = 360,000); note: potency is the fitted concentration of half-maximal effect; % is set by controls: 0 for no effect and ±100 for the full control effect; nearly all actives have a fitted effect of over 60% in size
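Kinetic colorimetric format: TGR-catalysed, NADPH-driven DTNB reduction monitored via TNB absorbance. Enzyme dispensed at 20 nM; compound exposure 15 min at room temperature before reaction start.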
Pf growth 96h = Primary qHTS for delayed death inhibitors of the malarial parasite plastid, 96 hour incubation | AID 504834, 2011 | actives 6.9% (n = 320,000) | P. falciparum luciferase reporter growth, 96 h | Potency, µM (highest dose often 28.7 µM), without a hit: at the highest dose activity change, negative = inhibition, usual class: inhibitors; note: potency is the fitted concentration of half-maximal effect; % is set by controls: 0 for no effect and ±100 for the full control effect
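Parasite growth measured via integrated firefly luciferase reporter in P. falciparum. Infected erythrocytes at 2% hematocrit, 0.05% parasitemia final were treated 96 hours at 37 C under 5% CO2, and luminescence was read.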
Starred values were filed as active, the others as inactive; ? = inconclusive; . = no result shown; [ ] = another dose, or the depositor's remark. Unless noted, calls come from the whole dose curve; as a rule, active = well fitted curve in the direction sought with a large enough effect; inconclusive = small, poorly fitted or top-dose-only effect, or another doubt; inactive = no such curve, though single readings can be large; an effect the other way counts as inactive or inconclusive.

SMILES | HCMV inh | SARS PLP yeast | Pf growth 48h | HCV inhibitor | Sm TGR block | Pf growth 96h
O=C1c2c(O)cc(O)cc2O[C@H](c2ccc(O)c(O)c2)[C@H]1O | -10 | 0% | . | 0.56µM* | ? | .
O=C(Nc1cccc(S(=O)(=O)N2CCCCCC2)c1)C1CCC1 | -18 | 3% | ? | -19% | 7% | 13µM*
Cn1c(SCC(=O)NC2CCCC2)nnc1-c1ccncc1 | 16 | 1% | -9% | 20% | . | -12%
COC(=O)C1=NN(c2ccc(C)cc2)C2(S1)SC(C(C)=O)=C(C)N2c1ccccc1 (stereo not given) | ? | -3% | 10µM* | 13% | -16% | .
COc1cc(CC(NC(C)=O)C(=O)NC2CCN(C(=O)Nc3ccccc3C)CC2)cc(OC)c1 (stereo not given) | -25 | -1% | 14% | -2% | 5% | 1.7µM*
Cc1cc(C)cc(NC(=O)c2ccccc2CC[N+](=O)[O-])c1 | -5 | 1% | ? | ? | 40µM* | 4%
Cc1cccc(C)c1N=C1SC(CC(=O)Nc2c(C)cccc2C)C(=O)N1CCc1ccccn1 (stereo not given) | -29 | 2% | 9.3µM* | 4% | 0% | 9.3µM*
CCOC(=O)C1=CCN(S(=O)(=O)c2ccc(Cl)cc2)C1c1cccc(F)c1 (stereo not given) | -27 | . | . | . | . | .
O=C(CCN1CCCCCC1)Nc1cccc(Cl)c1 | -60* | -5% | 9% | -6% | -3% | 2.1µM*
CC(=O)N1CCN(c2ccc([N+](=O)[O-])c(-n3nc(C)cc3C)c2)CC1 | -22 | 5% | -20% | -7% | -13% | 18%
COc1ccc(Oc2coc3c(CN(C)C)c(O)ccc3c2=O)cc1 | 5 | -8% | 12% | -27% | -27% | .
Cc1nn(-c2ccccn2)c2c1C(=O)CC(C)(C)C2Br (stereo not given) | -14 | -2% | 15µM* | -25% | 12% | ?
O=S(=O)(c1ccccc1)N1N=C(c2ccccc2)CC1c1ccccc1F (stereo not given) | -2 | -6% | ? | ? | -1% | 33%
O=C(Nc1cc(Cl)ccc1Cl)c1ccco1 | -7 | 2% | -10% | -8% | -13% | 2%
Cc1ccc(C(=O)NCc2ccccn2)o1 | ? | 6% | ? | 12% | 4% | 19%
CCCOC(=O)C(C)n1cnc2scc(-c3ccc(C)cc3)c2c1=O (stereo not given) | 5 | -8% | ? | 22µM* | -5% | 46%
O=C(Nc1nc(-c2ccc(Cl)s2)cs1)c1cccs1 | -1 | -20% | ? | 11µM* | -13% | -18%
O=S(=O)(O)O | . | . | -11% | . | . | -20%
Cc1ccc2nc(-c3ccc(NC(=O)CCN4C(=O)c5ccccc5C4=O)cc3)sc2c1 | 47 | ? | 218% | 6% | -2% | 59%
O=C(COC(=O)/C=C/c1ccc(F)cc1)NCc1ccco1 | 46 | 0% | -9% | 15% | 3% | 21%
CCOC(=O)/C(C(C)=O)=C1\OC(=O)c2ccccc21 | 18 | 5% | 3% | 17% | 20µM* | -9%
COc1cccc(NC(=S)Nc2ccc(Br)cc2Cl)c1 | 32 | -2% | 19% | -16% | 22µM* | 14%
Cc1cc(N2CCCC2)nc2ccccc12 | -39 | -1% | -10% | -20% | . | 0%
CCCCc1cc(=O)oc2cc(O)ccc12 | -104* | 1% | ? | -30% | . | ?
Cn1c(=O)c2c(nc(CN3CCC(C(N)=O)CC3)n2Cc2ccccc2Cl)n(C)c1=O | 43 | 1% | 4% | 0% | 1% | ?

Compound activity (PubChem)
